We go through nine compounds from PubChem BioAssay (NCATS).

Assay [1] addresses Cytochrome P450 3A4 (Homo sapiens) (UniProt P08684). The assay is described as follows: qHTS Assay for Inhibitors and Substrates of Cytochrome P450 3A4 (AID 884). Note: % is set by controls: 0 for no effect and ±100 for the full control effect; nearly all actives have a fitted effect of over 50% in size. In short, it runs like this: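 20 nM human CYP3A4 with 25 uM Luciferin-PPXE (at KM) in 200 mM KPO4, preincubated 10 min with compound; NADPH regeneration started a 60 min RT reaction. Luciferin detected by luminescence, normalized to 57 uM ketoconazole as full inhibition.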

Assay [2] in a line: Confirmation and Secondary Assay for Modulators of Hemoglobin Beta Chain Splicing at IVS2 654 locus (AID 910).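 Note: HeLa cells stably carrying EGFP split by mutant beta-globin IVS2-654 intron; per-well total GFP intensity by laser scanning cytometry after 2-day treatment; % of control where 0% means no effect.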 In short, it runs like this:
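Readout: per-well total peak green fluorescence (488 nm ex, 500–520 nm em) from objects 5–250 µm, reflecting correct splicing of an EGFP-654 reporter. Compounds were applied for 2 days at 37 °C to overnight-plated HeLa EGFP-654 cells; controls were DMSO and 500 nM IVS2-654 PNA.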

The nature of assay [3]: Confirmation and Secondary Assay for Modulators of Hemoglobin Beta Chain Splicing at IVS2 705 locus (AID 930).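 Note: HeLa cells stably expressing the EGFP-705 splicing reporter; GFP fluorescence per well restored by corrected splicing of the IVS2-705 intron in EGFP; % of control where 0% means no effect.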 In short, it runs like this:
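HeLa EGFP-705 reporter; 500 cells/well, o/n 37C 5% CO2; cpd 2 d; 488 ex/500-520 em laser scan; total peak GFP intensity/well. Ref: 500 nM […] antisense PNA.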

Assay [4] is described as follows: qHTS Assay for Lipid Storage Modulators (AID 1519; calls by dose curve; for activity change, negative = inhibition: % is set by controls: 0 for no effect and ±100 for the full control effect). As to conditions: Drosophila S3 cells, BODIPY lipid droplet/cell ratio, laser cytometry, cells loaded with oleic acid. In short, it runs like this:
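Cells seeded at 5,000 per well were treated with compounds over a concentration series and loaded with oleic acid (400 uM, as added). Lipid droplet fluorescence (488 nm excitation, 500-530 nm channel) was read by laser-scanning cytometry and normalized to 20 uM Triacsin C.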
In general terms: In qHTS, concentration-response curves come from the screen itself.

For assay [5], the target named is Ubiquitin carboxyl-terminal hydrolase 1 (Homo sapiens) (UniProt O94782). Description: Inhibitors of USP1/UAF1: Pilot qHTS (AID 504865).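 Note: rhodamine fluorescence freed from ubiquitin-rhodamine substrate followed over time; top concentration of the series differs between compounds; % is set by controls: 0 for no effect and ±100 for the full control effect; nearly all actives have a fitted effect of over 35% in size.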 In short, it runs like this:
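In 50mM HEPES pH 7.8 containing 0.5mM EDTA, 1mM TCEP, 0.1 mg/ml BSA and 0.01% Tween-20, 1nM USP1/UAF1 is exposed to compound for 15 min, then Ub-Rho (150nM final) is added and fluorescence is read over time.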

The nature of assay [6]: qHTS profiling for inhibitors of Plasmodium falciparum proliferation (AID 504749).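 Note: 0% = DMSO vehicle and full inhibition = artemisinin control; nearly all actives have a fitted effect of over 60% in size.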 Particulars: P. falciparum in erythrocytes, SYBR Green DNA, 72 h. In short, it runs like this:
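Infected RBCs, 0.3% parasitemia/2.5% Hct final; cpd 72 h, 37 C, 5% CO2; lysis buffer with saponin/triton/SYBR Green I, o/n RT dark; FI 485/535; norm. to artemisinin (0.29 uM) and DMSO.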

Assay [7] can be described thus: qHTS assay for small molecule antagonists of peroxisome proliferator-activated receptor delta signaling (AID 588535; active = well fitted inhibition curve with a large enough effect in the signal ratio, with a control signal flat, not every such curve was filed as active; the % refers to the signal ratio;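 for max response: cells co-treated with a PPAR-delta agonist as stimulator during compound exposure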). As to conditions: HEK293T PPARd-UAS-bla, beta-lactamase FRET ratio, 18 h; 460 nm channel. In short, it runs like this: (§1)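 HEK293T PPAR-delta-UAS-bla cells, 4000/well, 2% charcoal/dextran FBS; 5 h 37 C; cpd titration; 18 h 37 C; CCF4 2 h RT; FI 460/530 nm; Hill fit → IC50, efficacy.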

Assay [8] has as its target Peroxisome proliferator-activated receptor delta (Homo sapiens) (UniProt Q03181). Described as above. In short, it runs like this:
as §1

Assay [9] addresses Vitamin D3 receptor (Homo sapiens) (UniProt P11473). The assay is described as follows: qHTS assay for small molecule antagonists of vitamin D receptor signaling (AID 588541; calls by dose curve;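 note: receptor activated by calcitriol during compound treatment; % is set by controls: 0 for no effect and ±100 for the full control effect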). In short, it runs like this: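 Antagonist-mode beta-lactamase reporter assay: HEK293T VDR-UAS-bla cells were exposed to titrated compound alongside 1-alpha,25-dihydroxyvitamin D3 at 3 nM final for 16 h. Values were normalized to the 50 nM agonist control and DMSO basal, with IC50 and efficacy from Hill equation fits.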

The nature of assay [10]: qHTS assay for small molecule agonists of retinoid X receptor alpha signaling (AID 588544; calls by dose curve). As to conditions: HEK293T RXRa-UAS-bla, beta-lactamase reporter, 18 h; 530 nm emission.
Assay [11] has as its target Retinoic acid receptor RXR-alpha (Homo sapiens) (UniProt P19793). Described as above.
A short description of assay [12]: qHTS assay for small molecule antagonists of retinoid X receptor alpha signaling (AID 588546; active = well fitted inhibition curve with a large enough effect in the signal ratio, with a control signal flat, not every such curve was filed as active; the % refers to the signal ratio;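 note: cells stimulated with 9-cis-retinoic acid as agonist; % is set by controls: 0 for no effect and ±100 for the full control effect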). As to conditions: HEK293T RXRa-UAS-bla, beta-lactamase ratio, antagonist mode; measured here: W530 green channel, cytotoxicity proxy. The method in brief:
(§2)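 Beta-lactamase reporter inhibition, read as CCF4 fluorescence ratio (ex 405, em 460/530 nm) after 2 h at RT. HEK293T UAS-bla cells, 2500/well, were stimulated with 9-cis-RA at 500 or 100 nM final alongside test compound for 18 h at 37 C.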

In assay [13] the target is Retinoic acid receptor RXR-alpha (Homo sapiens) (UniProt P19793). Described as above. As to conditions: HEK293T RXRa-UAS-bla, beta-lactamase ratio, antagonist mode. In short, it runs like this:
as §2

For assay [14], the target named is Peroxisome proliferator-activated receptor alpha (Homo sapiens) (UniProt Q07869). Description: qHTS assay for small molecule agonists of the peroxisome proliferator-activated receptor alpha (PPARalpha) signaling pathway (AID 651778). Note: % of control where 0% means no effect. Particulars: PathHunter PPARalpha complementation, chemiluminescence, 6 h; stronger effect = higher value. The method in brief: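 Chemiluminescence from complemented enzyme reported PPARalpha activation in cells after 6 hr of compound treatment at 37 C. The detection reagent was incubated for 60 min at room temperature, and compounds were scored as agonists.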

Assay [15] is described as follows: qHTS assay for small molecule agonists of the antioxidant response element (ARE) signaling pathway measured by Nrf2-dependant transcriptional activity - cell viability counter screen (AID 720653; active = well fitted curve in the direction sought with a large enough effect in the repeat runs; an effect the other way counts as inactive or inconclusive; note: % is set by controls: 0 for no effect and ±100 for the full control effect). As to conditions: ARE-bla HepG2 viability, CellTiter-Glo ATP luminescence, 16 h; stronger effect = lower value. In short, it runs like this: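 Cytotoxicity counter screen: intracellular ATP quantified by CellTiter-Glo luminescence in the same ARE-bla HepG2 plates, after 16 h compound exposure and a 2 h beta-lactamase substrate step.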

A short description of assay [16]: qHTS assay for cell viability of HEK293 cells (AID 743288). Note: % is set by controls: 0 for no effect and ±100 for the full control effect; nearly all actives have a fitted effect of over 50% in size. Particulars: ATP luminescence (CellTiter-Glo), 18 h; max response: stronger effect = lower value. The method in brief:
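HEK293 parental, 2,000 cells/well; ≥5 h pre-incubation 37 C; pintool compound addition; 18 h, 37 C; CellTiter-Glo 30 min RT; luminescence read.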

Assay [17] in a line: qHTS assay for cell viability of the p53RE-bla HCT-116 cell line (AID 743292). Note: % is set by controls: 0 for no effect and ±100 for the full control effect; nearly all actives have a fitted effect of over 55% in size. In short, it runs like this:
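HCT-116 p53RE-bla cells seeded 4,000/well; 5 h at 37 C; compound (DMSO) added; 16 h at 37 C; CellTiter-Glo added, 30 min RT; luminescence read.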

The target of assay [18] is Nuclear receptor subfamily 1 group I member 2 (Rattus norvegicus) (UniProt Q9R1A7). Description: qHTS assay for small molecule activators of the rat pregnane X receptor (rPXR) signaling pathway (AID 651751; call rule not given here; note: 0% is about no effect). Particulars: rPXR reporter cells, luciferase (One-Glo), 24 h.
Assay [19] concerns the target DNA dC->dU-editing enzyme APOBEC-3G (Homo sapiens) (UniProt Q9HC16). Description: qHTS for inhibitors of Vif-A3G interactions: Validation (AID 588379). Note: 0% is about no effect. In short, it runs like this:
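HeLa cells stably expressing Vif and A3G-eYFP, 700 cells/well, incubated overnight at 37 deg C, then exposed to compound overnight at 37 deg C. Inhibition of Vif-mediated degradation read as increased yellow fluorescence (Ex 488/Em 500-530) by laser-scanning cytometry.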

The mark [20] stands for this setting: measured here: cell count channel max response.
Where [21] appears, read: measured here: lipid channel max response.
The mark [22] stands for this setting: at 28.7 µM (top of the series), parasite line A.
Setting [23] is: at 28.7 µM (top of the series), parasite line B.

SMILES strings stand for the structures. Results filed as inconclusive are left out. Active and inactive are the calls of the source. Unless noted, calls come from the whole dose curve; as a rule, active = well fitted curve in the direction sought with a large enough effect; inconclusive = small, poorly fitted or top-dose-only effect, or another doubt; inactive = no such curve, though single readings can be large; an effect the other way counts as inactive or inconclusive.

Chain of Ubiquitin carboxyl-terminal hydrolase 1 (Homo sapiens) (O94782 whole entry, looked up): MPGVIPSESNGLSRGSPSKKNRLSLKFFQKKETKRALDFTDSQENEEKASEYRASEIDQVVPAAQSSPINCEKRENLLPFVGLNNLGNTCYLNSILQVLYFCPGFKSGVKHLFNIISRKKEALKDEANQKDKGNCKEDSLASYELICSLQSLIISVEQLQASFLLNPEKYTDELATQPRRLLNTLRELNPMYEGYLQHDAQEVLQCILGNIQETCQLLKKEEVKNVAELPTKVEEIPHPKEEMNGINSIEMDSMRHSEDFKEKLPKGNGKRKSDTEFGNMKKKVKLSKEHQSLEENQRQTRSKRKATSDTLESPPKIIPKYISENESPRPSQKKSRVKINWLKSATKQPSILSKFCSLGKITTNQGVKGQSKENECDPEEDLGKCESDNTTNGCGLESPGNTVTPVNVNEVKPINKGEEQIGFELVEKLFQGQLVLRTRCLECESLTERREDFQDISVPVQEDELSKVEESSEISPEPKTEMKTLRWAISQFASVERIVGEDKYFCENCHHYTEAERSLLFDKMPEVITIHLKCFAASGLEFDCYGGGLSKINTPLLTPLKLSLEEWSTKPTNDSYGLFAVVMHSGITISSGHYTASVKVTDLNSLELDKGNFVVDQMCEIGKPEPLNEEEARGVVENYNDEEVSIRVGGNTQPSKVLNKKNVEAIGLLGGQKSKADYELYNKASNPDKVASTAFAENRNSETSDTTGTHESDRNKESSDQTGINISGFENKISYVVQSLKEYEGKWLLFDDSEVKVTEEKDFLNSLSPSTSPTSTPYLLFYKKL
Chain of Cytochrome P450 3A4 (Homo sapiens) (P08684 whole entry, looked up): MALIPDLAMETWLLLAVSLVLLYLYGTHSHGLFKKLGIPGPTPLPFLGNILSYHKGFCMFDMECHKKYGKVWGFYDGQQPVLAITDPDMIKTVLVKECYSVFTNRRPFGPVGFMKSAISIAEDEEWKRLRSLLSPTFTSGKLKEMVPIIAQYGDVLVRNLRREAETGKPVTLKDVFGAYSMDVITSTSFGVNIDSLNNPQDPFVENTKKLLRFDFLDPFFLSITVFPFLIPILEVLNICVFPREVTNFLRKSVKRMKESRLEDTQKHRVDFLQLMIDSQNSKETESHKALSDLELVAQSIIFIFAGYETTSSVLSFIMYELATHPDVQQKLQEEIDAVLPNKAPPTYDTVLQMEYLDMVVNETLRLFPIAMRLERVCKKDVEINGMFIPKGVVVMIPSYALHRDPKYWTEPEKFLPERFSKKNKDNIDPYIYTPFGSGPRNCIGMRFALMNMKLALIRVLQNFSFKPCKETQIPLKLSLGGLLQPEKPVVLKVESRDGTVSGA
Chain of Retinoic acid receptor RXR-alpha (Homo sapiens) (P19793 whole entry, looked up): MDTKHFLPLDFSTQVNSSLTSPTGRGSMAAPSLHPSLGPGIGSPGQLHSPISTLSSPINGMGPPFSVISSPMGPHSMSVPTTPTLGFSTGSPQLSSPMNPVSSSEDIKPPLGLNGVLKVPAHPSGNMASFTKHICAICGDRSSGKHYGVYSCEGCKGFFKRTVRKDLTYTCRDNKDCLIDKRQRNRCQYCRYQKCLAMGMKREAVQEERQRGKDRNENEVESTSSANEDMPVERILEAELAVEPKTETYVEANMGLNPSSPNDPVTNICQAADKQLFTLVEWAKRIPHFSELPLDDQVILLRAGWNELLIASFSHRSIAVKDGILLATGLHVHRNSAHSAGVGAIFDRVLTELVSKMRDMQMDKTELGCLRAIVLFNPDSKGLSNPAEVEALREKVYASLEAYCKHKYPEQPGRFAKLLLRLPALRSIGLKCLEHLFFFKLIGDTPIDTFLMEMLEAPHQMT
Chain of Peroxisome proliferator-activated receptor delta (Homo sapiens) (Q03181 whole entry, looked up): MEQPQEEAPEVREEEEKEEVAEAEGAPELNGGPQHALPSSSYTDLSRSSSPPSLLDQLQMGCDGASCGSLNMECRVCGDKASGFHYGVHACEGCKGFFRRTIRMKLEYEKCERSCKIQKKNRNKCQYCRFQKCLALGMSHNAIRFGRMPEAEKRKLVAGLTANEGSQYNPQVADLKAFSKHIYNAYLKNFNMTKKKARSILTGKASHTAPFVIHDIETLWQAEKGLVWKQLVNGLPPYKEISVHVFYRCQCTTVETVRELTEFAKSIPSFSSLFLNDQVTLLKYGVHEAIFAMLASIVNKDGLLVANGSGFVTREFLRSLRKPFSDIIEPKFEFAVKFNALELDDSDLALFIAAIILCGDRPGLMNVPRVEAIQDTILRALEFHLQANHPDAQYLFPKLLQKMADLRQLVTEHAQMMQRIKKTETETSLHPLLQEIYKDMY
Chain of Nuclear receptor subfamily 1 group I member 2 (Rattus norvegicus) (Q9R1A7 whole entry, looked up): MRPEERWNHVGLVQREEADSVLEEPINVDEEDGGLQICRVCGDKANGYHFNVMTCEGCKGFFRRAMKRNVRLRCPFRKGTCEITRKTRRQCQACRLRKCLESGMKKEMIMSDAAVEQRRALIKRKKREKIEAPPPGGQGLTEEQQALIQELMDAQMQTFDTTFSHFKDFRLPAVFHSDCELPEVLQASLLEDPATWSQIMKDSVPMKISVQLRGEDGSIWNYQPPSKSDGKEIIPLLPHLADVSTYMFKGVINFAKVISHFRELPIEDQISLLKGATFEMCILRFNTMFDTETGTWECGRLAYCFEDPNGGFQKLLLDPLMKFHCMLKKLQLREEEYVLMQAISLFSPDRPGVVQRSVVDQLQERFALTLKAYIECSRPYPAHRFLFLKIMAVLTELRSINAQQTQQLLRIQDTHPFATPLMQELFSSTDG
Chain of DNA dC->dU-editing enzyme APOBEC-3G (Homo sapiens) (Q9HC16 whole entry, looked up): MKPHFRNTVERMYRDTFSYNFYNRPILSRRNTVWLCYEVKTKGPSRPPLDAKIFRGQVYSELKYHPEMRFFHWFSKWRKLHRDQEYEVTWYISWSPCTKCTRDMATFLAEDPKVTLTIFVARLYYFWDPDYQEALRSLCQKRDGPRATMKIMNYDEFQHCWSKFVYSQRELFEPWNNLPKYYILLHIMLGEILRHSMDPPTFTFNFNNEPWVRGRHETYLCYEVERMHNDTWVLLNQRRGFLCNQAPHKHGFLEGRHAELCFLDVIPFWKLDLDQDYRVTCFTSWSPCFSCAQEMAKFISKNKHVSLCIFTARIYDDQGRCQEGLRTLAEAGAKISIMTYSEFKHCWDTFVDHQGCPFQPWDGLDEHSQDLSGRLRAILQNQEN
Chain of Peroxisome proliferator-activated receptor alpha (Homo sapiens) (Q07869 whole entry, looked up): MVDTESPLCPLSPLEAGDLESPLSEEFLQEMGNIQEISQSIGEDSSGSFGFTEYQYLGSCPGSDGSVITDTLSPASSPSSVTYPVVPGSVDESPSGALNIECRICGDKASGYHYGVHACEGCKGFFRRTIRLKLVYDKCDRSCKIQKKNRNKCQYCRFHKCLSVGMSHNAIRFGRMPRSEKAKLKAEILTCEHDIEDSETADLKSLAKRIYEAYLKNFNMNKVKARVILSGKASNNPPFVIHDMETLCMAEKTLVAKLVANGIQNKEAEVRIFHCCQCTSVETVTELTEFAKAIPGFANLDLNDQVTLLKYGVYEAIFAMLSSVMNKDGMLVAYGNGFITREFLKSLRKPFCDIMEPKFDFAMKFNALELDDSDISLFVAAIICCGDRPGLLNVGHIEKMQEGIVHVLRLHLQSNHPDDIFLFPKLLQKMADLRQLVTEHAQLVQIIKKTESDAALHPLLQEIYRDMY
Chain of Vitamin D3 receptor (Homo sapiens) (P11473 whole entry, looked up): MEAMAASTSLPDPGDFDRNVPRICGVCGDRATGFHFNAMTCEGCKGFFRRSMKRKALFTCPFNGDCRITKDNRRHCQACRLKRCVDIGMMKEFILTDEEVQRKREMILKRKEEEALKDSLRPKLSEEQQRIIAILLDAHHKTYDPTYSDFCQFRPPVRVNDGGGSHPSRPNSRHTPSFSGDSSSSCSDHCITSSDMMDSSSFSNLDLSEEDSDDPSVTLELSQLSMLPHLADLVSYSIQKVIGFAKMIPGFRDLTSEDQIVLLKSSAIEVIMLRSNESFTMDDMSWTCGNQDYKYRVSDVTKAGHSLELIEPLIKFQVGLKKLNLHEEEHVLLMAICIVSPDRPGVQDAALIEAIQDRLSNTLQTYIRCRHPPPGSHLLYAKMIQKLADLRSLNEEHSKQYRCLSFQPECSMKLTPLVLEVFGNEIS

In the case of `COc1cc2c(cc1OC)[C@@]13CCN4CC5=CCOC6CC(=O)N2C1[C@H]6[C@@H]5C[C@@H]43` (stereo not given in full), the Potency result in assay [1], in [2], in assay [3] and in assay [5] was “inactive” throughout. In addition, the activity change, negative = inhibition in assay [4] (at 57.5 µM (top of the series)) was 14% (inactive). For the same compound, the max response in [4] (setting [20]) came out at 9.29%; in [4] (setting [21]) it was 26.2%. In addition, the activity, negative = inhibition in assay [6] (setting [22]) was -1.63% (inactive); in assay [6] (setting [23]), 1.63% (inactive).

Regarding `CNC(=O)Oc1cccc2c1OC(C)(C)O2`, the Potency result in assay [1], in [2], in assay [3], in assay [5], in assay [8] and in [11] was “inactive” each time. The Potency entry in assay [17] was “inactive”. The activity change, negative = inhibition in [4] (at 57.5 µM (top of the series)) is 5.39% (inactive). The max response is 18% in [4] (setting [20]); 22.8% in [4] (setting [21]); 28.5% in [7]; -5.16% in assay [10]; -10.6% in assay [12]; -16.4% (inactive) in assay [13]. Also, the max response in assay [14] was -1.3% (inactive); in assay [15], -5.36% (inactive); in assay [16], -19.8% (inactive); in assay [18], 2.1% (inactive). Further, the outcome in assay [9] was inactive.

Consider `COc1cc2c(c(OC)c1OC)-c1ccc(OC)c(=O)cc1C(NC(C)=O)CC2` (stereo not given), for which the activity change, negative = inhibition in [4] (at 57.5 µM (top of the series)) is 7.05% (inactive). For the same compound, the max response came out at 10.2% in assay [4] (setting [20]) and 20.2% in assay [4] (setting [21]). Also, in assay [5], the Potency entry is “inactive”.

Turning to `O=c1ccc2cc(O[C@H]3O[C@@H](CO)[C@@H](O)[C@@H](O)[C@@H]3O)c(O)cc2o1`, the activity change, negative = inhibition in assay [4] (at 25.7 µM (top of the series)) was -1.03% (inactive). Besides, the max response in [4] (setting [20]) turned out to be 1.01%; in assay [4] (setting [21]), 0.833%. Also, in [5], the Potency result was “inactive”. The activity, negative = inhibition was 3.87% (inactive) in [6] (at 12.8 µM (top of the series), parasite line A) and -4.9% (inactive) in assay [6] (at 12.8 µM (top of the series), parasite line B).

For `CC([C@H](O)c1ccccc1)N(C)C` (stereo not given in full), the Potency entry in [1], in assay [2], in assay [3] and in [5] was “inactive” each time. Besides, the activity change, negative = inhibition in assay [4] (at 57.5 µM (top of the series)) was 4.16% (inactive). For the same compound, the max response was 14.6% in [4] (setting [20]) and 17.5% in assay [4] (setting [21]). In addition, the activity, negative = inhibition is 3.7% (inactive) in assay [6] (setting [22]) and -27.1% (inactive) in [6] (setting [23]).

On to `O=C1CCCC2[C@@H]3CCCN4CCC[C@@H](CN12)C34` (stereo not given in full), for which the Potency entry in assay [1] and in assay [5] was “inactive” each time. Besides, the activity change, negative = inhibition in assay [4] (at 57.5 µM (top of the series)) is 4.15% (inactive). The figures for the max response in [4] (setting [20]) and in assay [4] (setting [21]) were 4.45% and 7.09%, respectively. The call in assay [19] was inactive.

Take `C[C@@]12CC[C@H]3[C@@H](CC[C@]4(O)C[C@H](O)CC[C@@]34C=O)[C@]1(O)CC[C@@H]2C1=CC(=O)OC1`: in assay [4] (at 25.7 µM (top of the series)), the activity change, negative = inhibition is -0.542% (inactive). Moreover, the max response in [4] (setting [20]) amounted to 6.59%; in [4] (setting [21]) it was 6.37%. Moreover, the Potency result in assay [5] is “inactive”.

For `C[N+]1=Cc2cc3c(cc2CC1)OCO3`, the Potency result in assay [1] was “inactive”. The activity change, negative = inhibition in assay [4] (at 57.5 µM (top of the series)) is 4.74% (inactive). Moreover, the max response came out at 15.4% in assay [4] (setting [20]) and 22.1% in assay [4] (setting [21]). For the same compound, the result in [19] was inactive.

As for `N#Cc1c(Cl)cccc1Cl`, the Potency entry in assay [1], in assay [2], in assay [3], in [5], in [8] and in [11] was “inactive” in each case. Besides, the Potency entry in assay [17] is “inactive”. For the same compound, the activity change, negative = inhibition in [4] (at 57.5 µM (top of the series)) was 7.12% (inactive). Besides, the max response was 9.19% in assay [4] (setting [20]); 14.3% in assay [4] (setting [21]); 41.3% in [7]; -4.43% in [10]; -15.4% in assay [12]; 2.12% (inactive) in assay [13]. The max response was 0.511% (inactive) in assay [14], 0.251% (inactive) in assay [15], 0.0704% (inactive) in assay [16] and 2.13% (inactive) in assay [18].
